Source: PubChem BioAssay (National Center for Advancing Translational Sciences (NCATS))
A selection: hits, their analogues and other compounds. The true share with any hit is near 7.9%.
MCF10A rerep: A quantitative high throughput screen for small molecules that induce DNA re-replication in MCF 10a normal breast cells; MCF 10A DNA re-replication, Hoechst nuclear intensity, 48 h; Potency, µM (top dose mostly 46.1 µM), without a hit: top-dose activity, positive = re-replication, actives largely listed as activators; actives 2.9% (n = 350,000); AID 624296, 2012; further: % of control where 0% means no effect; nearly all actives have a fitted effect of over 50% in size
SW480 rerep: A quantitative high throughput screen for small molecules that induce DNA re-replication in SW480 colon adenocarcinoma cells; actives 1.8% (n = 340,000); SW480 DNA re-replication, Hoechst DNA content imaging, 48 h; Potency, µM (highest dose often 46.1 µM), for inactives: at the highest dose re-replication activation, actives largely listed as activators; further: % of control where 0% means no effect; nearly all actives have a fitted effect of over 55% in size
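Image-based DNA-content assay: after two days of treatment, nuclei were labelled with the DNA dye Hoechst and imaged, and hits were compounds raising the count of nuclei showing high fluorescence intensity.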
HT1080-NT tox: qHTS for induction of synthetic lethality in tumor cells producing 2HG: qHTS for the HT-1080-NT fibrosarcoma cell line; HT-1080-NT fibrosarcoma viability, CellTiter-Glo ATP luminescence, 48 h; Potency, µM (highest dose often 46.1 µM), without a hit: at the top dose activity, negative = less viability, actives largely listed as cytotoxic; actives 1.6% (n = 360,000);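 further: NT is the 2HG producing partner of a matched IDH1 knockdown line; 0% = DMSO-treated cells and -100% = media-only wells without cells; nearly all actives have a fitted effect of over 55% in size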
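Compounds were tested in concentration-response format on HT-1080-NT cells for 48 hours at 37 degrees C. Cell viability came from CellTiter-Glo luminescence; curves were classified by r2, response magnitude and activity.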
KB-3-1 cytotox: qHTS assay for MDR1-selective chemotherapeutics: Primary screen using the parental adenocarcinoma cell KB-3-1 | KB-3-1 viability, CellTiter-Glo ATP luminescence, 72 h | Potency, µM (doses to about 46.1 µM), actives largely listed as cytotoxic | actives 1.4% (n = 400,000); further: on the % scale 0 is the no-effect control and ±100 the full control effect; nearly all actives have a fitted effect of over 60% in size
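Using CellTiter-Glo luminescence, growth of non-resistant KB-3-1 adenocarcinoma cells is assessed 72 h after pin-tool compound addition at 37 °C. Normalized responses across the concentration series yield fitted curves.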
KB-V1 MDR tox: qHTS assay for MDR1-selective chemotherapeutics: Primary screen using the drug-selected MDR subline cells KB-V1 | KB-V1 MDR cells viability, CellTiter-Glo, 72 h | Potency, µM (highest dose often 46.1 µM), usual class: cytotoxic | actives 3.4% (n = 400,000); further: on the % scale 0 is the no-effect control and ±100 the full control effect; nearly all actives have a fitted effect of over 60% in size
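In this primary screen, KB-V1 cells overexpressing P-gp are incubated with library compounds (lowest to highest concentration) for 72 h at 37 degrees C before a luminescent ATP viability read.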
HT1080 IDH1KD tx: qHTS for induction of synthetic lethality in tumor cells producing 2HG: qHTS for the HT-1080-IDH1KD cell line. HT-1080 IDH1 knockdown viability, ATP luminescence, 48 h. Potency, µM (highest dose often 46.1 µM), inactives show at the highest dose activity, negative = toxicity, usual class: cytotoxic. actives 2% (n = 360,000). AID 686971, 2013;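 further: 0% = DMSO wells and -100% = cell-free medium wells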
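CellTiter-Glo luminescence after 48 h compound exposure at 37 degrees C of IDH1-knockdown HT-1080 cells in 5% FBS RPMI. %Activity scaled between DMSO wells and cell-free media wells, with curves fitted and assigned curve classes.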
An asterisk follows results filed as active; [ ] = remark or other dose. The call rests on the fitted dose curve; in most records, active means well fitted curve in the direction sought with a large enough effect; inconclusive means small, poorly fitted or top-dose-only effect, or another doubt; inactive means no such curve, though single readings can be large; an effect the other way counts as inactive or inconclusive. Potency means the concentration at half of the fitted maximal effect.

How did CN1CCC2(CC1)N=C(c1ccc(F)cc1)C(=S)N2C(=O)c1ccccc1 do in these assays?
MCF10A rerep: inconclusive; HT1080-NT tox: -25%; KB-3-1 cytotox: inconclusive; KB-V1 MDR tox: inconclusive; HT1080 IDH1KD tx: -23%

Results for COC(=O)c1sccc1NC(=S)Nc1cccc(F)c1 ?
MCF10A rerep: 2%; SW480 rerep: -11%; HT1080-NT tox: 10%; KB-3-1 cytotox: inactive; KB-V1 MDR tox: inactive; HT1080 IDH1KD tx: 11%

Results for Cc1ccc(-c2c[n+]3c(n2-c2ccccc2)SCC3)cc1 ?
MCF10A rerep: 2%; SW480 rerep: -8%; HT1080-NT tox: -28%; KB-3-1 cytotox: 3.3µM*; KB-V1 MDR tox: inactive; HT1080 IDH1KD tx: inconclusive

What do the screens show for `CC(=O)Nc1cc(-c2cccc(C(=O)NCCO)c2)cn2c(-c3cccc(C(F)(F)F)c3)cnc12`?
HT1080-NT tox: 23µM*; KB-3-1 cytotox: inactive; KB-V1 MDR tox: inactive; HT1080 IDH1KD tx: inconclusive

Results for O=C(NC(c1ccc(Cl)cc1)c1ccsc1)C1CCN(Cc2cccc(C(F)(F)F)c2)CC1 (stereo not given) ?
HT1080-NT tox: 3%; KB-3-1 cytotox: inactive; KB-V1 MDR tox: inconclusive; HT1080 IDH1KD tx: 0%

What do the screens show for `CN(C)CCCN1c2ccccc2CCc2ccc(Cl)cc21`?
MCF10A rerep: inconclusive; SW480 rerep: inconclusive; HT1080-NT tox: inconclusive; KB-3-1 cytotox: inactive; KB-V1 MDR tox: inconclusive; HT1080 IDH1KD tx: 21µM*

What do the screens show for `CC(C)(O)C#Cc1ccc(N2C(c3ccsc3)=Cc3ccc(F)cc3C2c2c[nH]c3ccc(C#N)cc23)cc1` (stereo not given)?
HT1080-NT tox: inconclusive; KB-3-1 cytotox: inconclusive; KB-V1 MDR tox: inconclusive; HT1080 IDH1KD tx: 23µM*

How did CCCCCCCNC(=O)c1ccc(N2CCC3(CC2)OCCO3)c([N+](=O)[O-])c1 do in these assays?
MCF10A rerep: 25%; SW480 rerep: -61%; HT1080-NT tox: -1%; KB-3-1 cytotox: inactive; KB-V1 MDR tox: 9.2µM*; HT1080 IDH1KD tx: 0%

Results for C/C(=N\NC(=O)c1ccc(CSc2nncn2C)cc1)c1ccc(C#N)cc1 ?
MCF10A rerep: -5%; SW480 rerep: -1%; HT1080-NT tox: 26%; KB-3-1 cytotox: inactive; KB-V1 MDR tox: inactive; HT1080 IDH1KD tx: 25%

Results for CC1CCN(c2ccc(NC(=O)c3cccnc3)cc2)CC1 ?
MCF10A rerep: 2%; SW480 rerep: -5%; HT1080-NT tox: 21%; KB-3-1 cytotox: inactive; KB-V1 MDR tox: 18µM*; HT1080 IDH1KD tx: 18%

What do the screens show for `COC(=O)c1c(C)oc2c1cc(NS(=O)(=O)c1c(C)cc(C)cc1C)c1ccccc12`?
KB-3-1 cytotox: inconclusive; KB-V1 MDR tox: inactive

What do the screens show for `COc1ccc(-n2nc([N+](=O)[O-])c(=NCCc3ccc(C)cc3)n2O)cc1`?
MCF10A rerep: 7%; SW480 rerep: 1%; HT1080-NT tox: 5%; KB-3-1 cytotox: inactive; KB-V1 MDR tox: inactive; HT1080 IDH1KD tx: -2%

Results for O=S(=O)(NC1CCN(Cc2ccccc2)CC1)c1ccc(Cl)cc1 ?
MCF10A rerep: 10%; SW480 rerep: -3%; HT1080-NT tox: -17%; KB-3-1 cytotox: inactive; KB-V1 MDR tox: inactive; HT1080 IDH1KD tx: -10%
